Screening data: PubChem, several laboratories
Arbovirus anti – antivirals against arbovirus infection, primary screen, cell-based, full library, 10K replicate subset. arbovirus infection cell-based antiviral screen. inhibition, % at 10 µM. actives 0.37% (n = 200,000); in the data active means inhibition above about 30%
HSV augment – enhancers of HSV replication in host cells, fold increase, host cell viability | HSV replication augmentation in cells | maximum fold increase | AID 1956, 2009 | actives 0.005% (n = 220,000); in the data active means maximum fold increase above about 1.5; inconclusive means no clear call, values can overlap the other calls; tested in PC3 cells
ROMK mod – ROMK potassium channel modulators, primary screen, cell-based, thallium flux, MLSMR library. ATP-sensitive inward rectifier potassium channel 1 (Homo sapiens), P48048. Tet-inducible ROMK, thallium flux fluorescence; actives lie on both sides. B-score at 10 µM. actives 2% (n = 130,000);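 active means signal ratio slope over the read window, or its plate-corrected B-score, at least 3 SD from the plate mean, either direction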;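 further: B-score of the F/F0 ratio slope over 7 to 12 s after thallium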
Target sequence (P48048 whole entry, looked up): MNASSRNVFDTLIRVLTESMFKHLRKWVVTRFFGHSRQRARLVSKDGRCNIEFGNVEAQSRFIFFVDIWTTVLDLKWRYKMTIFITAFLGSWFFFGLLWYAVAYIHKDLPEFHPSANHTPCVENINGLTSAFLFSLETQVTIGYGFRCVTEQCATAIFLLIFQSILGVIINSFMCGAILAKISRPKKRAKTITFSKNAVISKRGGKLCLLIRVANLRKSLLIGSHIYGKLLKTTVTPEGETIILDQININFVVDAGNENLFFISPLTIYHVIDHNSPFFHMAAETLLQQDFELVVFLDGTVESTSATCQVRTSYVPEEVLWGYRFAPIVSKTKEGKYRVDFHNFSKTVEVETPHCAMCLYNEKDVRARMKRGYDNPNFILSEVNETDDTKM
Efa HMGR inh – inhibitors of E. faecalis class II HMGR, primary screen, biochemical, Enterococcus faecalis | purified E. faecalis HMGR, NADPH absorbance 340 nm kinetic | actives 0.41% (n = 190,000) | HMG-CoA reductase (Enterococcus faecalis, mvaE) | inhibition, % at 10 µM;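 active means inhibition above a set limit, the median over all tested compounds plus 3 SD, cut at about 9.5% in these data; inconclusive means no clear call, values can overlap the other calls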;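 further: enzyme runs in reverse so mevalonate oxidation gives rising NADPH absorbance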
m-calpain inh – inhibitors of pig calpain II, primary screen, biochemical, fluorogenic peptide substrate, 1536-well; purified calpain II, 30 min; inhibition, % at 16 µM; actives 0.37% (n = 220,000);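 active means inhibition above about 50%, limit read from the data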
ROMK hit retest – ROMK channel modulator hit retest, confirmation, cell-based, thallium flux, duplicate, resupplied hits; AID 1917, 2009; actives 54% (n = 3,000); shares compounds with ROMK mod; normalized thallium flux (F/F0 slope) at 10 µM; fluorescence ratio; active compounds read low;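 active means Flux at 10 µM at least 3 SD below or above vehicle control mean in one or both replicates; inconclusive means no clear call, values can overlap the other calls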
Large screens that a line does not name were inactive (follow-up assays come after a bar, where shown). Only some compounds are listed: those with a hit (about 2.1% of all), similar ones and a draw of the others.

O=C(O)CSc1nc(-c2ccccc2)nc2c1oc1ccccc12	none (no result: ROMK mod)
CC1Cc2nc(SCC(=O)N3CCN(c4ccccc4)CC3)n(CCc3ccccc3)c(=O)c2S1 (configuration not stated)	none (no result: ROMK mod) | ROMK hit retest 0.0641
Cc1ccc(OCC(=O)n2nc(C)cc2C)c(Br)c1	none (no result: ROMK mod)
Cn1c(=O)c([N+](=O)[O-])c(Cl)c2ccccc21	ROMK mod -5.1 | ROMK hit retest 0.049
Cc1nn(C)c(Cl)c1C(=O)NCC(=O)Nc1ccc(C(C)C)cc1	none
CCN(CC)S(=O)(=O)c1ccc(Cl)c(NC(=O)COC(=O)c2ccc(O)cc2)c1	none | ROMK hit retest inactive
CC(Nc1cc(N2CCNCC2)ccc1[N+](=O)[O-])c1ccccc1 (configuration not stated)	ROMK mod -3.24 | ROMK hit retest 0.0527
C[C@H]1CC[C@H]2C(=O)N3[C@H](c4cccc(N5CCCC5=O)c4)[C@@H](C)CC[C@H]3C(=O)N2[C@@H]1c1cccc(N2CCCC2=O)c1	none (no result: HSV augment)
CC(=O)OCC1=C(C(=O)O)N2C(=O)C(NC(=O)c3ccc(COc4cccc(Cl)c4Cl)o3)C2SC1 (configuration not stated)	none
CCN(CC(=O)Nc1cc(OC)ccc1OC)Cc1nc2ccccc2c(=O)[nH]1	ROMK mod 2.8 | ROMK hit retest inactive
Cc1cc(N)c2cc(NC(=O)/C=C/c3ccccc3Cl)ccc2n1	none (no result: Arbovirus anti, ROMK mod, Efa HMGR inh) | ROMK hit retest 0.0547
CCOCCCNC(=O)/C(C#N)=C/c1ccc(C)o1	none
COc1ccc(C(CNC(=O)c2cc3ccccc3cc2OC)N2CCCC2)cc1 (configuration not stated)	ROMK mod -3.1 (no result: HSV augment) | ROMK hit retest 0.0619
Cc1cc(F)c(F)c(C(=O)N2CCC(C)CC2)c1Cl	none
COC(=O)c1cn(NC(=O)/C=C/c2ccc(OC)c(OC)c2)c(=O)c2ccccc12	none (no result: ROMK mod)
O=C(COC(=O)c1ccc(=O)[nH]c1)Nc1cccc(S(=O)(=O)N2CCOCC2)c1	none (no result: Arbovirus anti, ROMK mod, Efa HMGR inh)
O=C(/C=N/O)Nc1ccc2sc3ccccc3c2c1	ROMK mod -2.8 (no result: Arbovirus anti, Efa HMGR inh) | ROMK hit retest 0.064
CCOc1ccc(C2C(C(=O)c3ccc(C)o3)=C(O)C(=O)N2CCN2CCOCC2)cc1OC (configuration not stated)	ROMK mod 1.8 | ROMK hit retest inactive
COC(=O)c1cccc(Oc2cccc(Cl)n2)c1	none
Cc1ccc(CNc2nc(Cl)c(C#N)s2)cc1	ROMK mod 1.12, m-calpain inh 75.6 | ROMK hit retest inactive
O=C(Nc1ccccc1-c1ccccc1)C(=O)Nc1ccccc1-c1ccccc1	none (no result: Arbovirus anti, ROMK mod, Efa HMGR inh)
Cc1cc(C)nc(N/N=C/C2=C(O)CC(c3ccccc3)CC2=O)n1 (configuration not stated)	none (no result: Arbovirus anti, Efa HMGR inh)
CC1=CC(C)(C)N(C(=O)CNC2CCCC2)c2cc(C)ccc21	ROMK mod -4.02 | ROMK hit retest 0.0496
COc1cc(C2CC(=O)c3c([nH]c(C(=O)OCCOC(C)C)c3C)C2)cc(OC)c1OC (configuration not stated)	none (no result: ROMK mod) | ROMK hit retest 0.0633
CC(=O)Nc1nc(-c2ccc(Cl)cc2)ns1	none
N#CC1=C(N)NC(SCc2ccc(Br)cc2)=C(C#N)C12CCCCC2	ROMK mod -3.9 (no result: HSV augment) | ROMK hit retest inactive
CC1CCc2c(cnc3ncnn23)C1 (configuration not stated)	none (no result: Arbovirus anti, ROMK mod, Efa HMGR inh)
Cc1nnc(-c2ccc(N3CCCCCC3)c([N+](=O)[O-])c2)o1	none (no result: Arbovirus anti, ROMK mod, Efa HMGR inh)
Cc1ccc2[nH]c3c(N4CCN(Cc5ccccc5)CC4)ncnc3c2c1	none
O=S(=O)(Cc1ccccc1)Nc1ccc(S(=O)(=O)NCC2CCCO2)cc1 (configuration not stated)	none (no result: ROMK mod) | ROMK hit retest inactive
Cc1ccc2cc(C#N)c(NCCNC(=S)NCCCN(C)C)nc2c1C	ROMK mod -3.13 | ROMK hit retest 0.0572
Cc1ccc(/C=C2/NC(=O)N(Cc3ccccc3F)C2=O)s1	HSV augment inconclusive
COc1ccc(C(=O)/C=C/c2cn(CC(O)CN3CCN(C)CC3)c3ccccc23)cc1OC (configuration not stated)	none (no result: Arbovirus anti, ROMK mod, Efa HMGR inh) | ROMK hit retest 0.0594
COc1ccccc1C1=NC(c2ccc(C)cc2)N=C1C (configuration not stated)	ROMK mod -2.7 | ROMK hit retest inactive
Cc1cc(C)c(C)c(S(=O)(=O)NC2CCN(Cc3ccccc3)CC2)c1C	ROMK mod -4.03 | ROMK hit retest 0.0635
O=C(COC(=O)C1=COCCO1)NCc1ccc(Cl)cc1	none
Cc1ccc(NC(=S)N(C)Cc2cn(C)c3ccccc23)cc1	none
Nn1c(Cc2cccc3ccccc23)nnc1SCc1c(Cl)cccc1Cl	none
COc1cccc(NC=C2C(=O)OC3(CCCCC3)OC2=O)c1	none
Cc1ccc(C)c(NC(=S)NCCN(C2CCCCC2)C2CCCC2)c1	none
Cc1ncc(CN=Cc2ccc(Cl)cc2)c(N)n1	none (no result: Arbovirus anti, ROMK mod, Efa HMGR inh)
CCOC(=O)/C(=C/c1c(C)n(C)c2ccc([N+](=O)[O-])cc12)C(C)=O	ROMK mod -4.19 | ROMK hit retest 0.046
CSCCC(NS(=O)(=O)/C=C/c1ccccc1)C(=O)NCCc1ccc(S(N)(=O)=O)cc1 (configuration not stated)	none (no result: Arbovirus anti, ROMK mod, Efa HMGR inh)
CN(C)S(=O)(=O)Oc1cccc(C(=O)Nc2ccc(Cl)cc2)c1	none (no result: ROMK mod) | ROMK hit retest inactive
O=c1cnnc(SCc2ccc([N+](=O)[O-])cc2)[nH]1	none
Cc1ccc(/C=C2\SC(=S)N(c3cccnc3)C2=O)o1	none (no result: Arbovirus anti, ROMK mod, Efa HMGR inh)
Cc1[nH]c2ccccc2c1C(=O)CSC(=S)N1CCCCC1	none
Cc1cc(/C=N/NC(N)=S)c(C)n1-c1ccc(Cl)c(Cl)c1	none
CCOC(=O)CCNC(=O)c1ccccc1Br	none (no result: ROMK mod) | ROMK hit retest inactive
O=C(Nc1nc(-c2ccc(Cl)s2)cs1)c1cccs1	none (no result: ROMK mod)
O=C(CN1CCCC1)Nc1c2c(nc3ccccc13)N(Cc1ccccc1)CC2	ROMK mod -3.1 | ROMK hit retest 0.061
CCC(=O)N1CCc2cc(S(=O)(=O)N3CCN(c4ccccn4)CC3)ccc21	ROMK mod 3.57 | ROMK hit retest inactive
Cc1cccc2sc(N(CCCN(C)C)C(=O)CCc3ccccc3)nc12	ROMK mod -2.09 | ROMK hit retest 0.0638
COCCNC(=O)/C(C#N)=C/c1cccs1	none (no result: Arbovirus anti, ROMK mod, Efa HMGR inh)
CCOc1c(CNCCNC(=O)c2nonc2N)cccc1OC	none (no result: ROMK mod, Efa HMGR inh)
COC(=O)C1=C(C)Nc2c(c(=O)n(C)c(=O)n2C)C1c1cccc(O)c1 (configuration not stated)	none (no result: Arbovirus anti, ROMK mod, Efa HMGR inh)
CCCCC(CC)CNC(=O)CCS(=O)(=O)c1cccc2nonc12 (configuration not stated)	none (no result: HSV augment, ROMK mod) | ROMK hit retest inconclusive
CC(C)(C)c1ccc(-c2nc3n(c(=O)c2C#N)CCS3)cc1	none
CC(NC(=O)CSc1nnc(-c2cccc(S(=O)(=O)N3CCCCC3)c2)o1)C12CC3CC(CC(C3)C1)C2 (configuration not stated)	ROMK mod -3.8 | ROMK hit retest 0.066
